For 96 molecules, inhibition results are on record in PubChem BioAssay AID449762 (Southern Research Specialized Biocontainment Screening …, 2010).

Molecules are shown by their SMILES. Among all 330,000 compounds or so, about 1,900 (0.58%) were called active. About 4% were inconclusive and are not listed. Only a sample is shown. Entries with a potency or affinity are not part of this list. Unmarked numbers belong to inactive results. Rule as the data show it: inconclusive = inhibition above about 70% without an active follow-up result; inactive = below that.

The nature of this assay: M. tuberculosis growth inhibition, HTS (AID 449762).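 Also: bacterial growth assessed after seven days of incubation.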 To be noted: M. tuberculosis H37Rv growth inhibition, 7H9 media; at 25 µM; active compounds read high.
What is called inhibition is the change of the read-out against control, counted positive when it falls. Consider `Cc1ccc(N2CC(C(=O)Nc3cccc(C(=O)NC4CC4)c3)CC2=O)cc1` (stereo unspecified), for which the inhibition was -1.62%.

In the case of `C/C(=N\Nc1nncc2ccccc12)c1ccc(O)cc1`, the inhibition was 13.3%. Under `COc1ccc(CC(=O)Oc2ccccc2C)cc1` stands 10.5%.

In the case of `CCN(CC)c1ccc(/C=N/NC(=O)c2ccc3nc[nH]c3c2)cc1`, the inhibition is 5.47%. Under `CNC(=O)COc1coc(CN2CCN(c3ccccc3)CC2)cc1=O` stands -6.51%.

In the case of `CC(NC(=O)/C(=C\c1cccc([N+](=O)[O-])c1)NC(=O)c1ccco1)C(=O)O` (stereo unspecified), the inhibition was 2.24%. For `CCOC(=O)c1c(NC(=O)c2cc(-c3cccc(O)c3)on2)sc(C(C)=O)c1C`, the inhibition is 2.98%. With `Cc1oc2c(CN3CCCC(C)C3)c(O)ccc2c(=O)c1-c1ccccc1` (stereo unspecified), the inhibition was 0.44%. Take `CC1CCCCN1Cc1c(O)ccc2c(=O)c(-c3nc4ccccc4s3)coc12` (stereo unspecified): the inhibition was 6.43%.

On to `Cc1cccc(-n2nnnc2SCC(=O)N(CC(C)C)c2c(N)n(CC(C)C)c(=O)[nH]c2=O)c1`, for which the inhibition was 1.22%. Take `CC(C)Cc1nc2oc3c(NCC(C)O)ncnc3c2c2c1CCCC2` (stereo unspecified): the inhibition was 2.05%.

For `CC(C)Cc1nc2oc3c(Cl)ncnc3c2c2c1CCCC2`, the inhibition was 2.35%.

As for `CC(C)c1ccc(CCNC(=O)c2cccc(S(=O)(=O)N3CCN(C)CC3)c2)cc1`, the inhibition is -4.06%. `O=C1CCN(CCc2ccccc2)CCN1[C@H](CSc1ccccc1)Cc1ccccc1`: the inhibition was 13.6%. On to `CCCN1CCC(=O)N([C@H](CSc2ccc(OC)cc2)Cc2ccccc2)CC1`, for which the inhibition was 0.11%. On to `Cc1cc(C(=O)CSc2nc(N)cc(N)n2)c(C)n1CC1CCCO1` (stereo unspecified), for which the inhibition is -3.69%.

`CCn1c(=O)c2cc(C(=O)NC(C)C)sc2c2ccccc21`: the inhibition was -0.74%. Consider `Cc1c(OCc2nn[nH]n2)ccc2c3c(c(=O)oc12)CCCC3`, for which the inhibition is -3.72%. Regarding `COc1ccccc1OCC(=O)Nc1ccc(S(=O)(=O)N(C)c2ccccc2)cc1`, the inhibition is -13.2%. Regarding `COc1nc(-c2ccccc2)cc(C(F)(F)F)n1`, the inhibition was -3%. Under `COc1ccccc1-c1cc(C(F)(F)F)nc(S(C)(=O)=O)n1` stands 2.66%; under `O=C(NC(=S)Nc1ccc(CN2CCOCC2)cc1)c1cc2ccccc2o1`, 68.5%; under `COc1ccc(-n2c(-c3ccc(Br)cc3)n[nH]c2=S)cc1`, 7.43%. With `C=CCN(c1nc(C)cc(OC)n1)S(=O)(=O)c1ccccc1`, the inhibition was -6.07%. `CC(OC(=O)/C=C/c1ccc2ccccc2n1)C(=O)Nc1ccc(S(N)(=O)=O)cc1` (stereo unspecified): the inhibition is 11.9%. `CC(OC(=O)/C=C/c1ccc2ccccc2n1)C(=O)N(C)c1ccccc1` (stereo unspecified): the inhibition is -4.67%.

Take `NC(=O)c1ccccc1OCC(=O)Nc1cccnc1Cl`: the inhibition is 2.44%. For the molecule `CCCc1ccc(Oc2cc(N3CCOCC3)nc(-c3ccccc3)n2)cc1`, the inhibition is 17.9%. `CN(/N=C/c1cc(Br)cc(Br)c1O)c1ccccc1`: the inhibition was 3.99%. Consider `O=C(O)c1cccc(N/N=C/c2cc(Br)cc(Br)c2O)c1`, for which the inhibition was -15.9%. Consider `Cc1ccc(C(=O)Nc2ccccc2C(=O)N2CCCCC2C)cc1` (stereo unspecified), for which the inhibition was -0.75%.

`COCC(=O)Nc1ccc(N2CCOCC2)c(S(=O)(=O)Nc2ccccc2OC)c1`: the inhibition is 1.36%. `CCCCCCn1c2c(c(=N)c3c1CCC3)CCC2`: the inhibition was -4.99%. In the case of `CCCCn1c2c(c(=N)c3c1CCC3)CCC2`, the inhibition is -1.93%. `Cc1ccc(OCC(=O)OCc2c(C)noc2C)cc1C`: the inhibition was 3.24%.

Regarding `Cc1noc(C)c1COC(=O)COc1ccc(C#N)cc1`, the inhibition was 6.51%. For `COc1ccc(/C=C/C(=O)OCC(=O)NCC2CCCO2)cc1` (stereo unspecified), the inhibition is 2.24%.

For `O=C(COC(=O)/C=C/c1ccc(F)cc1)NCC1CCCO1` (stereo unspecified), the inhibition is 6.52%. Under `Cc1noc(C)c1CSc1nnc(-c2ccccc2)n1N` stands 6.07%. Under `CCc1cc(C(=O)Nc2ccccc2)cs1` stands -4.05%. `CCOC(=O)Nc1ccc(C)cc1Br`: the inhibition is -1.99%. As for `COc1ccc(NC(=O)c2nc[nH]c2C(=O)N(C)Cc2ccccc2)cc1`, the inhibition was 9.08%. Under `NC1=NC(=O)/C(=C/C=C/c2cccs2)S1` stands 18.7%; under `COc1ccc(C(=O)Nc2c(N)nc(SCC(=O)NCC3CCCO3)[nH]c2=O)cc1` (stereo unspecified), 11.2%. Regarding `CCN(CC)C(=O)c1sc2nc(-c3ccncc3)[nH]c(=O)c2c1C`, the inhibition was -4.66%. For the molecule `CCN(CC)C(=O)c1sc2nc(Cc3ccccc3)[nH]c(=O)c2c1C`, the inhibition is 4.02%. With `COc1ccc(-n2c(O)c(/C=C3\C=Nc4ccc(Br)cc43)c(=O)[nH]c2=O)c(OC)c1`, the inhibition is -3.48%. As to `CCn1c(CSc2nnc(-c3ccc4c(c3)OCO4)o2)nc2cc(S(=O)(=O)N(C)C)ccc21`, the inhibition is -2.02%. Turning to `O=C(c1cc(-c2cccc(Cl)c2)nc2ccccc12)N1CCCC1`, the inhibition was 4.01%.

With `COc1ccc(C2CC(c3c(-c4ccccc4)c4cc(Cl)ccc4[nH]c3=O)=NN2S(C)(=O)=O)cc1OC` (stereo unspecified), the inhibition was 7.95%. In the case of `COc1ccc(OC)c(C2CC(c3c(-c4ccccc4)c4cc(Cl)ccc4[nH]c3=O)=NN2S(C)(=O)=O)c1` (stereo unspecified), the inhibition is 44.4%. Under `O=C(NCc1cccnc1)c1noc2c1CCCC2` stands -1.71%; under `CCOC(=O)c1nsnc1NCCCl`, 4.35%; under `COc1cccc(/C(C)=N/Nc2ccc(S(=O)(=O)N3CCCCC3)cn2)c1`, -2.89%. Consider `C/C(=N\Nc1ccc(S(=O)(=O)N2CCCCC2)cn1)c1ccc(O)cc1`, for which the inhibition is -0.43%.

Consider `CC(=O)Nc1ccc(S(=O)(=O)Nc2ccccc2N2CCOCC2)cc1`, for which the inhibition is 5.3%. For `CCCN(CCC)CCCNC(=O)c1cn(CC)c2ccc(S(=O)(=O)N3CCOCC3)cc2c1=O`, the inhibition was 3.73%.

Take `CCCCN(C)CCCNC(=O)c1cn(CC)c2ccc(S(=O)(=O)N3CCOCC3)cc2c1=O`: the inhibition is 3.29%. Regarding `Cc1ccc(S(=O)(=O)n2nc(OC(=O)c3ccccc3F)cc2N)cc1`, the inhibition is 1.24%. Under `O=c1[nH]nnc2sc3c(c12)CCCC3` stands 1.62%. Turning to `COc1cc(NS(=O)(=O)c2ccc(NC(=S)NC(=O)c3sc4ccccc4c3Cl)cc2)nc(OC)n1`, the inhibition is -0.21%. Under `Cc1ccc(-c2csc(NC(=O)CN3CCC(C(N)=O)CC3)n2)cc1` stands 2.15%; under `COc1ccc(C(=O)C2CCN(CC(=O)Nc3ccc(C)cc3)CC2)cc1`, 8.88%.

As for `O=c1c(O)c(-c2ccc3c(c2)OCO3)oc2ccccc12`, the inhibition was 35.4%.

In the case of `Cc1ccc(-c2oc3ccccc3c(=O)c2O)cc1`, the inhibition was 27.6%. As for `CCOC(=O)CNC(=O)CNC(=O)c1ccc(OCC(C)C)cc1`, the inhibition is 22.7%. Take `CCOC(=O)c1sc2c(c1C)C(c1cccs1)C1=C(CCCC1=O)N2` (stereo unspecified): the inhibition is 11.9%.

In the case of `Cn1c(=O)c2c(nc(NCc3ccc4c(c3)OCO4)n2C)n(C)c1=O`, the inhibition was -2.77%.

`COc1ccccc1CCNC(=O)C(=O)Nc1cc2c3c(c1)CC(=O)N3CCC2`: the inhibition is 57.3%. Consider `O=C(CSc1nnc(CNC(=O)c2ccccc2)o1)c1ccc(Cl)cc1`, for which the inhibition is 1.96%.

On to `O=C(O)CSc1ccccn1`, for which the inhibition is 2.15%.

For `O=C(O)CCSc1ccccn1`, the inhibition was -6.45%. Under `COC(=O)CC1C(=O)NCCN1C(=O)c1ccc([N+](=O)[O-])cc1` (stereo unspecified) stands -0.41%; under `O=S(=O)(Nc1ccc(Cl)cn1)c1ccc(F)cc1`, -1.48%; under `COc1cc2c(cc1NC(=O)COC(=O)[C@@H](NS(=O)(=O)c1ccccc1)C(C)C)oc1ccccc12`, 6.17%.

For the molecule `Clc1ccc(N2CCNCC2)nn1`, the inhibition is -10.1%. Under `Cc1onc(-c2ccccc2Cl)c1C(=O)Nc1cccc2cccnc12` stands 14.3%; under `COc1cc(NC(=O)c2c(-c3ccccc3Cl)noc2C)c2ncccc2c1`, -6.92%. Turning to `Cn1cc(S(=O)(=O)N2CCC3(CC2)OCCO3)c(=O)n(C)c1=O`, the inhibition was -0.14%.

With `CC1=C(C(=O)OCc2ccccc2)C(c2cccc(F)c2)NC(=O)N1` (stereo unspecified), the inhibition is -8.13%. Under `Cc1cccc(-n2ncc3c2CCCC3NC(=O)C2=CC(=O)CC(C)(C)O2)c1C` (stereo unspecified) stands -0.85%; under `Cc1ccc(N(CC(=O)Nc2cc(C)cc(C)c2)S(=O)(=O)c2c(C)noc2C)cc1`, 6.89%. On to `O=C(OCC(=O)C12CC3CC(CC(C3)C1)C2)c1ccccc1O`, for which the inhibition is 6.66%.

Regarding `CN(C)C(=O)c1cccn1-c1ncc(C(F)(F)F)cc1Cl`, the inhibition is -4.51%. Under `Cc1cc(C)cc(NC(=O)c2cccn2-c2ncc(C(F)(F)F)cc2Cl)c1` stands 6.22%; under `NC(=O)CCNC(=O)c1ccc(Cl)cc1`, -5.92%; under `Cc1ccc(NC(=O)CN2C(=O)C3CC=CCC3C2=O)cc1S(=O)(=O)N1CCOCC1` (stereo unspecified), -2.53%. `CC(/C=C/c1ccccc1)=N\NC(=S)NC(C)C`: the inhibition was 28.1%. On to `COC(=O)N/N=C(C)/C=C/c1ccccc1`, for which the inhibition was -8.99%. With `Cc1ncc(CSc2nnnn2-c2ccccc2)c(N)n1`, the inhibition was 1.43%. As to `O=C(O)Cn1c(SCc2ccccc2)nc2ccccc21`, the inhibition was 2%.

On to `O=C(O)CCn1c(SCc2ccccc2)nc2ccccc21`, for which the inhibition was 2.64%. On to `COC(=O)C1=C(c2ccc(OC)c(OC)c2)C[C@@H]2CC[C@H]1N2C(=O)NC1Cc2ccccc2C1`, for which the inhibition was -10%. With `Cc1ccc(C(=O)Nc2ccccc2NC(=O)c2ccc(C)o2)o1`, the inhibition is 7.31%. Under `Cc1cc(C(=O)CSc2nnc(N)s2)c(C)n1CCc1ccc(Cl)cc1` stands 9.47%; under `Cc1cc(C(=O)CSc2nnnn2C)c(C)n1CCc1ccc(Cl)cc1`, 4.63%.
